Test results taken from PubChem BioAssay AID540276 (National Center for Advancing Translational Sciences (NCATS), 2011).
In all, about 300,000 compounds went through this assay and about 5,400 (1.8%) were called active. Where a call stands in place of a potency, no number is given. About 28% were inconclusive and are not listed. The sample holds actives, similar compounds and a random draw of the others, so the mix is not that of the screen. Calls come from the whole dose curve; tested in HEK293 cells.

Assay: qHTS for inhibitors of binding or entry into cells for Marburg Virus
Details: Marburg virus pseudotyped entry inhibition, cell reporter; series mostly up to 37.8 µM
Potency is the fitted concentration of half-maximal effect.

Which Potency does the source give for Cc1ccc(N2CC(C(=O)N3CCC4(CC3)CC(=O)c3ccccc3O4)CC2=O)cc1C (configuration not stated) here?
Its Potency is “inactive”.

For O=C(c1cccc(F)c1)N1CCN(c2ccc([N+](=O)[O-])c(N3CCCCC3)c2)CC1, which Potency is on record?
Its Potency is “inactive”.

Which Potency does the source give for O=C(/C=C/c1ccccc1)c1ccoc1 here?
Its Potency is “inactive”.

Which Potency does the source give for O=C(NN=Cc1ccccc1O)NN=Cc1ccccc1O here?
The Potency was 3.98 µM (active).

With Cc1ccc(-c2cn3cc([N+](=O)[O-])ccc3n2)cc1 as the molecule, how does the Potency read?
Its Potency is 3.66 µM (active).

With CC1CCCCC1NC(=O)c1cn(C)c2ccc(S(=O)(=O)N3CCOCC3)cc2c1=O (configuration not stated) as the molecule, how does the Potency read?
Its Potency is “inactive”.

Which Potency does the source give for CCCOC(=O)CSC1=C(C#N)[C@H](c2ccccc2OCC)[C@H](C#N)C(=O)N1 here?
Its Potency is “inactive”.

For COc1ccc(NS(=O)(=O)c2ccc(C)c(C(=O)NCC(c3cccs3)N3CCOCC3)c2)cc1 (configuration not stated), which Potency is on record?
Its Potency is “inactive”.

For C/C(=N/OC(=O)c1ccc(Br)cc1)c1ccc(C)cc1, which Potency is on record?
The Potency was “inactive”.

With COC(CNC(=O)c1ccc2c(c1)ncn2-c1cc(C)cc(C)c1)OC as the molecule, how does the Potency read?
The Potency was “inactive”.

For CCC(=O)N1CCc2cc(Br)c(S(=O)(=O)NCCN3CCCCC3CC)cc21 (configuration not stated), which Potency is on record?
The Potency was “inactive”.

With CCNC(=O)CCc1nc(-c2ccc(C)cc2)no1 as the molecule, how does the Potency read?
The Potency was “inactive”.

Which Potency does the source give for CC(C)CC(=O)Nc1ccc(Cc2ccncc2)cc1 here?
Its Potency is “inactive”.

For CCN(CC)CCCC(C)Nc1ccnc2cc(Cl)ccc12 (configuration not stated), which Potency is on record?
Its Potency is 5.62 µM (active).

For CCOC(=O)c1sc2nc(CSCC(=O)OCc3ccc(C(=O)OC)o3)[nH]c(=O)c2c1C, which Potency is on record?
Its Potency is “inactive”.

For N#CC1(Nc2ccc(-c3ccc(Cl)cc3)cc2)CCCC1, which Potency is on record?
Its Potency is “inactive”.

For CCOc1ccc(CN2CCN(Cc3ccon3)CC2CCO)cc1 (configuration not stated), which Potency is on record?
The Potency was “inactive”.

For Cc1ccc2nc(SCC(=O)N3CCN(c4ccccc4)CC3)nc(=O)n2c1, which Potency is on record?
The Potency was “inactive”.

With Cc1c(C)n2c(SCC(=O)NC3CCCC3)nnc2[nH]c1=O as the molecule, how does the Potency read?
The Potency was “inactive”.

For CSc1nc2ccc(C)cc2c(=O)n1-c1cccnc1, which Potency is on record?
Its Potency is “inactive”.

With Cc1cccc(NC(=O)C2CCN(C(=O)NC3CCCCC3)CC2)c1 as the molecule, how does the Potency read?
Its Potency is “inactive”.

Which Potency does the source give for CCN(CC)CCNc1ccc(Cl)cc1[N+](=O)[O-] here?
Its Potency is “inactive”.

For c1ccc(C(CN2CCCCC2)c2ccccc2)cc1, which Potency is on record?
Its Potency is “inactive”.

With Cc1cccc(Cn2c(SCCO)nc3c2c(=O)n(C)c(=O)n3C)c1 as the molecule, how does the Potency read?
The Potency was “inactive”.

With CCOc1ccc(NC(=O)CN2CCN(CC(=O)Nc3ccc(OC)cc3)CC2)cc1 as the molecule, how does the Potency read?
The Potency was “inactive”.

For CCC(=C/c1sc2ccc3ccccc3c2[n+]1C)/C=C1\Sc2ccc3ccccc3c2N1C, which Potency is on record?
The Potency was 3.55 µM (active).

With Cc1cccc(N(C)C(=O)c2cc3c(=O)[nH]c4ccc(C)cc4c3s2)c1 as the molecule, how does the Potency read?
Its Potency is 3.55 µM (active).

For CCCN1CCN(C(=O)CCCNC(=O)c2ccc(Cl)cc2)CC1, which Potency is on record?
Its Potency is “inactive”.

With CCCCC(=O)Nc1ccccc1N1CCN(c2ccc(F)cc2)CC1 as the molecule, how does the Potency read?
Its Potency is 11.2 µM (active).

For O=C(COC(=O)c1cccnc1Cl)Nc1ccc(S(=O)(=O)N2CCOCC2)cc1, which Potency is on record?
The Potency was “inactive”.

With Cc1cccc(C(CC(=O)NCC2(c3ccccc3)CCCC2)c2ccccc2)c1O (configuration not stated) as the molecule, how does the Potency read?
Its Potency is 10 µM (active).

For Cc1ccc(CN2CCN(Cc3ccc4ncccc4c3)CC2CCO)cc1 (configuration not stated), which Potency is on record?
Its Potency is “inactive”.
